{"source": "PubChem BioAssay (Tox21)", "note": "Records with an inconclusive call do not appear. Entries that show only a call come without a potency. A structure can be active in one record and inactive in another. Calls of active or inactive are those of the source. The call rests on the fitted dose curve; in most records, active means well fitted inhibition curve with a large enough effect in the signal ratio in the repeat runs (not every such curve was filed as active); inconclusive means weak or mixed curves; inactive means flat fitted curve, though single readings scatter; the % refers to the signal ratio. Potency means the concentration at half of the fitted maximal effect."}
{"biological_target": "Progesterone receptor (Homo sapiens) (UniProt P06401)", "sequence (P06401 whole entry, looked up)": "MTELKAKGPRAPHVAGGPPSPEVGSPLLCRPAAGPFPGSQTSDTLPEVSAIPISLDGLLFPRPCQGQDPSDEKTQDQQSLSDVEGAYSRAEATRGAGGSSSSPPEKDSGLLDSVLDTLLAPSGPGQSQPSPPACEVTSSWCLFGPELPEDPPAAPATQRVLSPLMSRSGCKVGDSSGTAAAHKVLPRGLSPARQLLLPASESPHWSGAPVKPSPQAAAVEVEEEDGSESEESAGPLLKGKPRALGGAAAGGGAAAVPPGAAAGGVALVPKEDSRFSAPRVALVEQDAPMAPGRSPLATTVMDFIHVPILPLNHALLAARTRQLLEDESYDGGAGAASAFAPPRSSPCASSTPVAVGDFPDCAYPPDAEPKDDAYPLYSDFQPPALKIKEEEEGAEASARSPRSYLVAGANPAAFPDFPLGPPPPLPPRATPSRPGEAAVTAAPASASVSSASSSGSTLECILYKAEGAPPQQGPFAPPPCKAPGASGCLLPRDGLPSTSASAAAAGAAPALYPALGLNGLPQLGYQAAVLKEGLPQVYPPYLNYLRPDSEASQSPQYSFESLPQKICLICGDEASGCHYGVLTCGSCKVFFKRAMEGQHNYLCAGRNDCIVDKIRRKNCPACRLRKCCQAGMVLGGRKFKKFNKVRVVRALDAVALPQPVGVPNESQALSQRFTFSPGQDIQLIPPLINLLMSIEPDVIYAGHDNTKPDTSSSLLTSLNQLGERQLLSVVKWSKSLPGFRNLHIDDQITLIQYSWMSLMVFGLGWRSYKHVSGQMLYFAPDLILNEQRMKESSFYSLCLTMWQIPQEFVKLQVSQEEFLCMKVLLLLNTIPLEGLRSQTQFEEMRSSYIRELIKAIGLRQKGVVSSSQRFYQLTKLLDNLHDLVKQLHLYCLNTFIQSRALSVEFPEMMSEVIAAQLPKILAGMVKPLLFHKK", "experiment": "qHTS assay to identify small molecule antagonists of the progesterone receptor (PR) signaling pathway (AID 1346795)", "conditions": "PR-UAS-bla HEK293T, beta-lactamase FRET ratio, 16 h; series mostly up to 92.4 µM; activity change, negative = inhibition: at the top concentration", "source_text": "National Center for Advancing Translational Sciences [NCATS]\nNIH Chemical Genomics Center [NCGC]\nU.S. Environmental Protection Agency [EPA]\nNational Institutes of Environmental Health Sciences [NIEHS]\nNational Toxicology Program [NTP]\nU.S. Food and Drug Administration [FDA]\nProgesterone receptor (PR), a nuclear hormone receptor, plays an important role in development, metabolic homeostasis and reproduction. […] Endocrine disrupting chemicals (EDCs) and their interactions with steroid hormone receptors like PR causes disruption of normal endocrine function. To identify the compounds that inhibit PR signaling, a PR-UAS-bla GripTite cell line i.e. PR-UAS-bla HEK293T (Invitrogen, Carlsbad, CA, USA) containing a beta-lactamase reporter gene under the control of an Upstream Activator Sequence (UAS) was used to screen Tox21 10K compound library.\nTox21 Assay Protocol Summary:\nPR-UAS-bla HEK293T cells were dispensed at 3,000 cells/4 uL of assay medium containing 2% charcoal stripped FBS per well into black wall/clear-bottom 1536-well plates using a Multidrop Combi (ThermoFisher Scientific, Waltham, MA) dispenser. After the assay plates were incubated at a 37C and 5% CO2 for 6 hr, 23 nL of compounds dissolved in DMSO, positive controls or DMSO only was transferred to the assay plate by a Pintool station (Kalypsys, San Diego, CA), followed by addition of 1 uL (1nM as final concentration) of Promegestone (R5020) in assay medium using a BioRAPTR FRD (Flying Reagent Dispenser, Aurora Discovery, San Diego, CA). The plates were incubated at 37C and 5% CO2 for 16 hr. Then 1 uL of LiveBLAzer B/G FRET substrate was added using a FRD. After the plates were incubated at room temperature for 2 hours, fluorescence intensity was measured by an Envision plate reader (PerkinElmer, Shelton, CT)."}
{"smiles": "Nc1ccc(Oc2ccc(N)cc2)cc1", "Potency": "inactive"}
{"smiles": "O=S(=O)(c1ccc(Cl)cc1)c1cc(Cl)c(Cl)cc1Cl", "Potency": "13.7 µM (active)"}
{"smiles": "OC(O)C(Cl)(Cl)Cl", "activity change, negative = inhibition": "14.9% [at 42.5 µM] (inactive)"}
{"smiles": "CC(Br)C(=O)O", "note": "(stereo not given)", "Potency": "inactive"}
{"smiles": "COC(=O)NS(=O)(=O)c1ccc(N)cc1", "Potency": "inactive"}
{"smiles": "c1ccc(OP(Oc2ccccc2)Oc2ccccc2)cc1", "Potency": "inactive"}
{"smiles": "O=c1n(Cl)c(=O)n(Cl)c(=O)n1Cl", "Potency": "inactive"}
{"smiles": "CCCN(CCC)N=O", "Potency": "inactive"}
{"smiles": "CCOP(=S)(OCC)SCCSCC", "Potency": "inactive"}
{"smiles": "Nc1ccccc1C(=O)O", "Potency": "inactive"}
{"smiles": "COc1ccc2c3c1O[C@H]1[C@@H](O)C=C[C@H]4[C@@H](C2)N(C)CC[C@@]341", "activity change, negative = inhibition": "-2.79% (inactive)"}
{"smiles": "NCCc1ccc(O)cc1", "Potency": "inactive"}
{"smiles": "OCCN(CCO)CCO", "Potency": "inactive"}
{"smiles": "CCCN(CCC)c1c([N+](=O)[O-])cc(C(F)(F)F)cc1[N+](=O)[O-]", "activity change, negative = inhibition": "-4.48% (inactive)"}
{"smiles": "CN(C)[C@@H]1C(=O)C(C(N)=O)=C(O)[C@@]2(O)C(=O)C3=C(O)c4c(O)cccc4[C@@](C)(O)[C@H]3C[C@@H]12", "Potency": "inactive"}
{"smiles": "O=Cc1cccc(Oc2ccccc2)c1", "Potency": "inactive"}
{"smiles": "CCN(CC)CCO", "Potency": "inactive"}
{"smiles": "C=CCO", "Potency": "inactive"}
{"smiles": "Cc1ccccc1O", "Potency": "inactive"}
{"smiles": "CC(C)OC(=O)Nc1ccccc1", "Potency": "inactive"}
{"smiles": "CCOP(=S)(OCC)Oc1cnc2ccccc2n1", "activity change, negative = inhibition": "8.26% (inactive)"}
{"smiles": "O=[N+]([O-])c1ccccc1", "Potency": "inactive"}
{"smiles": "CCOC(=O)c1ccccc1C(=O)OCC", "Potency": "inactive"}
{"smiles": "COC(=O)c1ccccc1N", "Potency": "inactive"}
{"smiles": "COC(=O)NC(=S)Nc1ccccc1NC(=S)NC(=O)OC", "Potency": "inactive"}
{"smiles": "O=NN1CCCC1", "activity change, negative = inhibition": "-3.49% (inactive)"}
{"smiles": "Clc1ccc(Cl)cc1", "Potency": "inactive"}
{"smiles": "O=C(O)c1ccccn1", "Potency": "inactive"}
{"smiles": "C=C(C)CCl", "Potency": "inactive"}
{"smiles": "c1cc2c3c(cccc3c1)CC2", "activity change, negative = inhibition": "6.58% (inactive)"}
{"smiles": "CCN(CC)c1ccccc1", "Potency": "inactive"}
{"smiles": "CCCCN(CC)C(=O)SCCC", "Potency": "inactive"}
{"smiles": "C#CC(C)(C)NC(=O)c1cc(Cl)cc(Cl)c1", "activity change, negative = inhibition": "-24.2% (inactive)"}
{"smiles": "CC(C)=C[C@@H]1[C@@H](C(=O)OCc2coc(Cc3ccccc3)c2)C1(C)C", "activity change, negative = inhibition": "-24.7% (inactive)"}
{"smiles": "COC(=O)c1ccccc1C(=O)OC", "Potency": "inactive"}
{"smiles": "CCC[N+](=O)[O-]", "Potency": "8.48 µM (active) and inactive"}
{"smiles": "O=NN1CCCCCCC1", "Potency": "inactive"}
{"smiles": "Clc1ccccc1Cl", "Potency": "inactive"}
{"smiles": "O=[N+]([O-])c1ccc([As](=O)(O)O)cc1", "Potency": "inactive"}
{"smiles": "CN(N=O)c1ccccc1", "activity change, negative = inhibition": "9.2% (inactive)"}
